Assay results published in PubChem BioAssay (EPA / NIEHS).
Calls of active or inactive are those of the source. How the source made its calls: active means hit-call score of the fitted dose curve at least 0.9, where 1 is the maximum; inactive means score below 0.9.

Test: BSK_4H_Eotaxin3: BioMAP Diversity Plus: 4H Assay for Eotaxin 3 Biomarker Activity (AID 2283000)
Settings: primary human endothelial cells (HUVEC); actives raise or lower the signal
Procedure: BSK_4H is a cell-based, multiplexed-readout assay that uses umbilical vein endothelium, a human vascular primary cell, with measurements taken at 24 hours after chemical dosing in a 96-well plate.BSK_4H_Eotaxin3 is an assay component measured in the BSK_4H assay. It measures Eotaxin-3 antibody related to regulation of gene expression using ELISA technology.Data from the assay component BSK_4H_Eotaxin3 was analyzed into 1 assay endpoint. This assay endpoint, BSK_4H_Eotaxin3, was analyzed with bidirectional fitting relative to DMSO as the negative control and baseline of activity. Using a type of binding reporter, gain or loss-of-signal activity can be used to understand changes in the signaling as they relate to the gene CCL26. Furthermore, this assay endpoint can be referred to as a primary readout, because this assay has produced multiple assay endpoints where this one serves a signaling function. To generalize the intended target to other relatable targets, this assay endpoint is annotated to the cytokine intended target family, where the subfamily is chemotactic factor.
The levels of cell surface (or secreted, indicated by the prefix "s") biomarker endpoints were measured by ELISA. Overt cytotoxicity to cells in confluent adherent cultures (all systems other than the BT system) was assessed by measuring total protein levels using sulforhodamine B (SRB) staining in parallel cultures at the time of biomarker measurements, indicated as SRB endpoints. For proliferation assays for adherent cell types, individual cell types are cultured at sub-confluence and relative cell numbers quantified by SRB staining at time points optimized for each system (48 h: 3C and CASM3C systems; 72 h: BT and HDF3CGF systems; 96 h: SAg system). SRB was performed by staining cells with 0.1% SRB after fixation with 10% TCA and reading wells at 560 nm.Viability and proliferation of PBMC (T cells) was quantified by Alamar Blue reduction for the SAg and BT systems. For PBMC viability (referred to as PBMC Cytotoxicity within the assay endpoint names), cells were plated (75,000/well in a 96-well plate) and then chemical samples added for 1 h before addition of activators, SEB and TSST-1 (20 ng/mL final concentration each). Cells were incubated for 90 h. Then, Alamar Blue (20 uL/well) (Invitrogen, Cat DAL1100) was added for 6 h, and the plates were read with a fluorescence microplate reader at 546/580 nm (excitation/emission). For PBMC proliferation, cells were plated and activated as above but incubated for only 16 h prior to addition of Alamar Blue. Plates were read after 6 h.
In the case of `O=C(O)c1cc(N=Nc2ccc(S(=O)(=O)Nc3ccccn3)cc2)ccc1O`, the outcome is reported as “inactive”. For `O=C(O)c1cccc(N(Cc2cccnc2)c2ccc(OC(F)F)c(OC(F)F)c2)c1`, the AC50 was 12.9 µM (active). With `O=c1[nH]c2ccc(S(=O)CCN3CCC(Cc4ccc(F)cc4)CC3)cc2o1` (stereo not given) the outcome was “inactive”. For `CCNc1ccccc1`, the outcome was “inactive”. For `Nc1cccc(N)c1`, the outcome was “inactive”. For `CC(C)CCCCCCOC(=O)c1ccc(C(=O)OCCCCCCC(C)C)c(C(=O)OCCCCCCC(C)C)c1`, the outcome was “inactive”. With `Clc1nc(Cl)c(Cl)c(Cl)c1Cl` the outcome was “inactive”. For `CCOc1cccc(-n2cc(C(=O)N3CCN(c4cc(C(=O)O)c5ccccc5c4)CC3)nc2-c2ccc(C)cc2)c1`, the AC50 was 33.1 µM (active). With `Cc1c(-c2cccnc2)c2ccccc2n1CCCCC(=O)O` the outcome was “inactive”. With `CC(=O)OC[C@H]1O[C@@](COC(C)=O)(O[C@H]2O[C@H](COC(C)=O)[C@@H](OC(C)=O)[C@H](OC(C)=O)[C@H]2OC(C)=O)[C@@H](OC(C)=O)[C@@H]1OC(C)=O` the outcome was “inactive”. With `CC(O)CN(CCN(CC(C)O)CC(C)O)CC(C)O` (stereo not given) the outcome was “inactive”. For `O=C(O)CCN(C1(C(=O)NO)CCCC1)S(=O)(=O)c1ccc(Oc2ccc(F)cc2)cc1`, the outcome was “inactive”. With `O=C1CCC(N2C(=O)c3ccccc3C2=O)C(=O)N1` (stereo not given) the outcome was “inactive”. In the case of `Cn1c(=O)cc(Oc2ccc(F)cc2F)c2cnc(NCC(C)(C)O)nc21`, the outcome is reported as “inactive”. With `CCCCCCCCCCCCCCCO` the AC50 was 36.5 µM (active). In the case of `CC/C(=C\C(=N/O)C(N)=O)C(C)[N+](=O)[O-]` (stereo not given), the outcome is reported as “inactive”. In the case of `COc1ccc(-n2nc(C(F)F)cc2-c2ccc(S(C)=O)cc2)cc1` (stereo not given), the outcome is reported as “inactive”. For `COCCOCCOCCOC`, the outcome was “inactive”. In the case of `COC(=O)CC(=O)OC`, the outcome is reported as “inactive”. For `O=C(O)CC(O)C(=O)O` (stereo not given), the outcome was “inactive”. In the case of `O=C1OC(=O)C2C3C=CC(C3)C12` (stereo not given), the outcome is reported as “inactive”. With `COc1cccc(-c2ccc(/C=C\CN3CCCCCC3)cc2Cl)c1` the AC50 was 28 µM (active). For `Cc1ccc(S(=O)(=O)O)cc1C`, the outcome was “inactive”. In the case of `CC(C)=CCCC(C)CCO` (stereo not given), the outcome is reported as “inactive”. With `CN(C)c1ccc(Cc2ccc(N(C)C)cc2)cc1` the outcome was “inactive”. In the case of `CCOCCO`, the outcome is reported as “inactive”. For `CCCCC(CC)COC(=O)c1ccc(C(=O)OCC(CC)CCCC)cc1` (stereo not given), the outcome was “inactive”. With `CC(=O)c1ccc2c(c1)[C@H](NC(=O)c1ccc(F)cc1)[C@@H](O)C(C)(C)O2` the outcome was “inactive”. For `COCCOc1cc2cc(C(=O)NC3CCN(C(C)C)CC3)n(CC(=O)Nc3ccc(Cl)cn3)c2cn1`, the outcome was “inactive”. For `CC[C@H]1OC(=O)[C@H](C)[C@@H](O[C@H]2C[C@@](C)(OC)[C@@H](O)[C@H](C)O2)[C@H](C)[C@@H](O[C@@H]2O[C@H](C)C[C@H](N(C)C)[C@H]2O)[C@](C)(O)C[C@@H](C)C(=O)[C@H](C)[C@@H](O)[C@]1(C)O`, the outcome was “inactive”. For `CC(C)CCO`, the outcome was “inactive”. With `COC(=O)c1c(Cl)c(Cl)c(C(=O)OC)c(Cl)c1Cl` the outcome was “inactive”. For `CC[C@H]1CC[C@H](NCc2cc3c(cc2OC)[C@H]2C[C@H]2C(=O)N3C)[C@H](c2ccccc2)N1`, the outcome was “inactive”. In the case of `Cc1ccc(O)cc1`, the outcome is reported as “inactive”. With `O=C(CCCCCCCCc1cccnc1)N1CCC(C=C(c2ccccc2)c2ccccc2)CC1` the AC50 was 9.64 µM (active). For `C1N2CN3CN1CN(C2)C3`, the outcome was “inactive”. With `Nc1nc2ncc(CNc3ccc(C(=O)N[C@@H](CCC(=O)O)C(=O)O)cc3)nc2c(=O)[nH]1` the outcome was “inactive”. In the case of `CC(C)=CCC/C(C)=C\CO`, the outcome is reported as “inactive”. With `CC[C@H](C)C(=O)O[C@H]1C[C@@H](C)C=C2C=C[C@H](C)[C@H](CC[C@@H]3C[C@@H](O)CC(=O)O3)[C@H]21` the AC50 was 31.5 µM (active). For `CC(C)(O)c1coc(S(=O)(=O)NC(=O)Nc2c3c(cc4c2CCC4)CCC3)c1`, the outcome was “inactive”.
